The values below come from PubChem BioAssay (NCI).

Holding throughout (assay): NCI-60 one-dose screen, 48 h (100 = growth as untreated, 0 = no growth, -100 = all killed)
Conditions in all cases: 10 µM unless noted

Assay [1] deals with T-47D breast.
Assay [2] has as its system BT-549 breast.
The subject of assay [3] is MDA-MB-435 melanoma.
Assay [4] concerns SW-620 colon.
Assay [5] deals with MCF7 breast.
The test system of assay [6] is HCT-116 colon.
The test system of assay [7] is HCC-2998 colon.
Assay [8] has as its system KM12 colon.

Compounds without any hit were thinned out: in the full panel of roughly 83,000, 20% have a hit.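 Activity criterion: percent growth below 10, measured after cells in 96-well plates were exposed to a single compound concentration for 48 hours.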 Unmarked numbers belong to inactive results. Activity calls are given as the source filed them.

With `CS(=O)(=O)c1ccc(C(=O)Nc2ccc(Cl)c(-c3ccccn3)c2)c(Cl)c1`, the growth in assay [1] is 16.6%; in assay [2], 11.8%; in assay [3] it was 14.1%; in assay [4], 20.8%; in assay [5], 20.4%; in assay [6] it was 11.7%. Also, the figures for the growth in assay [7] and in assay [8] were 5.78% (active) and 13.7%, respectively.
`CCc1c(C)c2ccc(O)c(-c3cc(-c4ccccc4)c(C#N)c(=O)[nH]3)c2oc1=O`: the growth in assay [1] is 85.9%; in assay [2] it was 113%; in assay [3], 114%; in assay [4], 105%; in assay [5] it was 84.7%; in assay [6], 95.7%. The growth in assay [7] was 111%; in assay [8], 96.2%.
As for `CCCCCCCCCCCCNC(=O)N[C@H](C(=O)N[C@H]1/C=C/CCNC(=O)/C=C/[C@H](C)NC1=O)C(C)C`, the growth was -41.9% (active) in assay [1]; -87.2% (active) in assay [2]; -40.1% (active) in assay [3]; -22.3% (active) in assay [4]; 14.1% in assay [5]; -85.2% (active) in assay [6]. The growth in assay [7] was -95.8% (active); in assay [8], -62.4% (active).
As for `COc1ccccc1CNCCCN1C(=O)c2ccc3c4c(ccc(c24)C1=O)C(=O)N(CCCOCCCCOCCCN)C3=O`, the growth was -56.8% (active) in assay [1]; 27.4% in assay [2]; -84.6% (active) in assay [3]; -60.6% (active) in assay [4]; -69.6% (active) in assay [5]; -68.7% (active) in assay [6]. The growth in assay [7] was -53.5% (active); in assay [8], -59% (active).
Take `CCOC(=O)C#Cc1c(C(=O)OCC)nnn1[C@@H]1O[C@H](COC(C)=O)[C@@H](OC(C)=O)[C@H]1OC(C)=O`: the growth in assay [1] is 60.2%; in assay [2], 111%; in assay [3], 104%; in assay [4], 13.6%; in assay [5], 41.8%; in assay [6], 92.4%. Besides, the growth in assay [7] was 105%; in assay [8] it was 109%.
Turning to `O=[N+]([O-])c1ccc(N/N=C\c2ccc(O)cc2O)nc1`, the growth in assay [1] is 38.5%; in assay [2], 38%; in assay [3], 45%; in assay [4], 56.4%; in assay [5], 27.4%; in assay [6], 21.3%. Also, the growth was 10.6% in assay [7] and 29.2% in assay [8].
Take `O=C1SCN(Cc2ccccc2)CN1Cc1ccccc1`: the growth in assay [1] was 52.2%; in assay [2], 131%; in assay [3], 73.3%; in assay [4] it was 34.3%; in assay [5], 22.1%; in assay [6] it was 70.5%. The growth in assay [7] is 115%; in assay [8], 32.4%.
On to `O=c1nc(-c2ccccc2)c2cc(-c3ccc(N4CCOCC4)cc3)ccc2[nH]1`, for which the growth in assay [1] is 52.4%; in assay [2] it was 88%; in assay [3], 76.6%; in assay [4], 86.8%; in assay [5], 71.2%; in assay [6] it was 74.3%. In addition, the growth is 98% in assay [7] and 85.7% in assay [8].
`COc1cc(/C=C2\CN(C(=O)OC(C)(C)C)C/C(=C\c3ccc(O)c(OC)c3)C2=O)ccc1O`: the growth was 92.1% in assay [1]; 85.4% in assay [2]; 99.4% in assay [3]; 99.9% in assay [4]; 85.9% in assay [5]; 68.6% in assay [6]. The growth in assay [7] was 106%; in assay [8], 99.1%.
For the compound `O=C(O/C(=C/c1ccccc1)C(F)(F)F)c1ccccc1`, the growth in assay [1] is 101%; in assay [2] it was 105%; in assay [3], 107%; in assay [4], 113%; in assay [5] it was 102%; in assay [6], 105%. Moreover, the results for the growth in assay [7] and in assay [8] were 102% and 99.4%, respectively.
Take `CCCCc1nc(Cl)c(C2CC(c3ccc(S(N)(=O)=O)cc3)=NN2c2cc(Cl)cc(Cl)c2)[nH]1` (stereo unspecified): the growth in assay [1] is 42.5%; in assay [2] it was 60.3%; in assay [3], 35.7%; in assay [4] it was 58%; in assay [5], 6.51% (active); in assay [6], 14.7%. For the same compound, the growth was 29.4% in assay [7] and 32.1% in assay [8].
Consider `COc1cc2c(cc1OC)-c1cc(OC)c(OC)cc1C(CN(C)C)C2` (stereo unspecified), for which the growth in assay [1] was 69.3% [100 µM]; in assay [2], 45.8% [100 µM]; in assay [3], 63.8% [100 µM]; in assay [4], 82.4% [100 µM]; in assay [5], 62% [100 µM]; in assay [6] it was 70.7% [100 µM]. Moreover, the values for the growth in assay [7] and in assay [8] were 85.6% [100 µM] and 82.1% [100 µM], respectively.
Regarding `NS(=O)(=O)c1ccc(CCn2c(SCC(=O)N/N=C/c3cccnc3)nc3ccccc3c2=O)cc1`, the growth is 65.9% in assay [1]; 79% in assay [2]; 93.7% in assay [3]; 96.7% in assay [4]; 79.6% in assay [5]; 77.3% in assay [6]. Further, the growth in assay [7] is 111%; in assay [8], 81.8%.
Regarding `COc1cc(Cl)cc(-c2nn(C(=O)NCCN3CCOCC3)cc2-c2ccncc2)c1`, the growth is 57.4% in assay [1]; 115% in assay [2]; 2.37% (active) in assay [3]; 57.5% in assay [4]; 28.1% in assay [5]; 51.3% in assay [6]. The growth in assay [7] is 88.6%; in assay [8], 61.7%.
With `COc1cc(OC)c2sc(-c3ccc(-n4cncc4-c4ccc(OC)c(N)c4)cc3)nc2c1`, the growth in assay [1] is 77.2%; in assay [2], 75.2%; in assay [3], 68.8%; in assay [4] it was 89.1%; in assay [5] it was 67.3%; in assay [6] it was 66%. Moreover, the growth was 91.8% in assay [7] and 77.7% in assay [8].
As for `FC(F)(F)c1nn[nH]n1`, the growth in assay [1] was 101%; in assay [2], 109%; in assay [3], 101%; in assay [4], 112%; in assay [5], 97.3%; in assay [6], 108%. Also, the growth was 98.1% in assay [7] and 99.6% in assay [8].
Turning to `O=C(/C=C/c1ccco1)c1ccccc1O`, the growth was 77.7% in assay [1]; 95.6% in assay [2]; 113% in assay [3]; 99.7% in assay [4]; 41.3% in assay [5]; 96.8% in assay [6]. In addition, the growth in assay [7] is 84.4%; in assay [8], 99.8%.
For `CCCCn1cnc2c(SCc3ccc([N+](=O)[O-])cc3)nc(N)nc21`, the growth is 80% in assay [1]; 90.4% in assay [2]; 98% in assay [3]; 109% in assay [4]; 91.2% in assay [5]; 92.5% in assay [6]. The results for the growth in assay [7] and in assay [8] were 90.7% and 97.9%, respectively.
As to `COc1ccccc1-[n+]1cc(-c2ccc(-c3ccccc3)cc2)n2c1CCCCC2`, the growth is -5.11% (active) in assay [1]; -1.37% (active) in assay [2]; 6.5% (active) in assay [3]; 14.6% in assay [4]; 4.74% (active) in assay [5]; 6.3% (active) in assay [6]. The growth in assay [7] was 21.5%; in assay [8], 4.15% (active).
With `C=C(COC(C)=O)[C@H]1CC/C(C)=C/CC/C(C)=C/CC[C@@]2(C)O[C@H]2C1`, the growth in assay [1] was 109%; in assay [2], 105%; in assay [3] it was 113%; in assay [4], 112%; in assay [5], 91.1%; in assay [6], 98.2%. In addition, the growth in assay [7] was 112%; in assay [8], 98.6%.
For the compound `COc1ccc(C(=O)OC2C(OC3C(O)COC(O[C@H]4C[C@H]5[C@@H]6CC=C7C[C@@H](O)CC[C@]7(C)[C@H]6CC[C@]5(C)[C@H]4[C@H](C)C(=O)CCC(C)C)C3OC(N)=O)OCC(O)C2O)cc1` (stereo partly specified), the growth in assay [1] was 1.19% (active); in assay [2] it was -2.62% (active); in assay [3], -63% (active); in assay [4], -62.1% (active); in assay [5], -21.1% (active); in assay [6], -7.43% (active). The growth in assay [7] was 52.7%; in assay [8], 27.4%.
`ClC1(Cl)C2CCCCCCC21` (stereo unspecified): the growth in assay [1] is 108%; in assay [2], 101%; in assay [3], 104%; in assay [4], 107%; in assay [5], 98.5%; in assay [6], 110%. For the same compound, the figures for the growth in assay [7] and in assay [8] were 114% and 109%, respectively.
With `c1ccc2c(N=NSc3ncnc4nc[nH]c34)c3ccccc3nc2c1`, the growth in assay [1] is -23.7% (active); in assay [2], 27.9%; in assay [3], 5.09% (active); in assay [4], -27.6% (active); in assay [5] it was -27.7% (active); in assay [6], -33.7% (active). Besides, the values for the growth in assay [7] and in assay [8] were 6.89% (active) and 9.38% (active), respectively.
With `CN1CCCN(CCNc2nccc(-c3c(-c4cccc(O)c4)nc4sccn34)n2)S1(=O)=O`, the growth in assay [1] is 60.7%; in assay [2], 62.9%; in assay [3], 11%; in assay [4], 71%; in assay [5], 74.1%; in assay [6], 21.2%. The growth in assay [7] is 74.8%; in assay [8] it was 64.8%.
In the case of `C#Cc1cccc(Nc2nc3cc([N+](=O)[O-])ccc3nc2Nc2ccc(O)cc2)c1`, the growth in assay [1] is -0.313% (active); in assay [2], 27.7%; in assay [3], 12.2%; in assay [4], -52.9% (active); in assay [5], 2.84% (active); in assay [6], -11.9% (active). Further, the results for the growth in assay [7] and in assay [8] were 5.14% (active) and -36.3% (active), respectively.
For `c1ccc(-c2ccc(-c3ccccc3)[nH]2)cc1`, the growth in assay [1] is 89.6%; in assay [2], 99.8%; in assay [3] it was 97.9%; in assay [4], 105%; in assay [5], 85.9%; in assay [6], 92.7%. For the same compound, the growth was 99.9% in assay [7] and 97% in assay [8].
As to `COc1cccc(NC(=O)OC(C)C)c1`, the growth in assay [1] is 93.8%; in assay [2], 103%; in assay [3], 92.8%; in assay [4] it was 96.6%; in assay [5] it was 102%; in assay [6], 101%. In addition, the growth in assay [7] is 96.7%; in assay [8], 103%.
Take `O=C1Nc2ccccc2/C1=C\c1nc(C2CCN(S(=O)(=O)c3ccc(F)cc3)CC2)n2ccccc12`: the growth in assay [1] is 48.1%; in assay [2] it was 2.09% (active); in assay [3], 70.8%; in assay [4], 82.8%; in assay [5] it was 48.7%; in assay [6], 64.8%. Moreover, the growth in assay [7] is 59.8%; in assay [8], 65.8%.
Regarding `COc1ccc(/C=C/c2nc3ccccc3c(=O)n2-c2ccc(C#Cc3ccc(C(C)(C)C)cc3)cc2C)c(OC)c1`, the growth in assay [1] was 85.5%; in assay [2] it was 99.4%; in assay [3], 91.8%; in assay [4] it was 86.7%; in assay [5], 105%; in assay [6], 69%. In addition, the growth is 97.2% in assay [7] and 88.1% in assay [8].
`O=C1/C(=C/N2N=C(c3ccc(Cl)cc3)CC2c2ccccc2O)SC(=S)N1c1cccc(C(F)(F)F)c1` (stereo unspecified): the growth in assay [1] is 27.4%; in assay [2], 71.7%; in assay [3], 64.6%; in assay [4], 64.7%; in assay [5] it was 15.7%; in assay [6], 45.5%. Further, the figures for the growth in assay [7] and in assay [8] were 62.3% and 38%, respectively.
Regarding `COc1ccc2[nH]cc(C3(c4c[nH]c5ccc(OC)cc45)C(=O)Nc4ccc(F)cc43)c2c1`, the growth in assay [1] is 93.7%; in assay [2] it was 80.1%; in assay [3], 9.03% (active); in assay [4] it was 25.9%; in assay [5], 66.2%; in assay [6], 69%. Moreover, the growth in assay [7] is 72%; in assay [8], 51.1%.
For the compound `N#CCCn1cnc2c(N)ncnc21`, the growth in assay [1] is 95.4%; in assay [2], 103%; in assay [3] it was 102%; in assay [4] it was 102%; in assay [5] it was 97.1%; in assay [6], 99.1%. The growth in assay [7] is 113%; in assay [8] it was 106%.
